# In the library only some 0.54% were active in any assay of this set; here they are far more common.
# Vif-APOBEC3G blk – qHTS for Inhibitors of Vif-A3G Interactions: qHTS | Potency, µM (top dose mostly 46.1 µM), without a hit: at the top dose activity, negative = active, actives largely listed as inhibitors | DNA dC->dU-editing enzyme APOBEC-3G (Homo sapiens), Q9HC16 | AID 602310, 2012 | actives 0.076% (n = 410,000) | HeLa A3G-eYFP + Vif (tagged APOBEC3G with the HIV-1 protein that degrades it), YFP fluorescence, overnight; also: potency is read from the fitted curve at half-maximal effect; % is scaled to controls: 0 for no effect and ±100 for the full control effect; nearly all actives have a fitted effect of over 60% in size
# Target sequence (Q9HC16 whole entry, looked up): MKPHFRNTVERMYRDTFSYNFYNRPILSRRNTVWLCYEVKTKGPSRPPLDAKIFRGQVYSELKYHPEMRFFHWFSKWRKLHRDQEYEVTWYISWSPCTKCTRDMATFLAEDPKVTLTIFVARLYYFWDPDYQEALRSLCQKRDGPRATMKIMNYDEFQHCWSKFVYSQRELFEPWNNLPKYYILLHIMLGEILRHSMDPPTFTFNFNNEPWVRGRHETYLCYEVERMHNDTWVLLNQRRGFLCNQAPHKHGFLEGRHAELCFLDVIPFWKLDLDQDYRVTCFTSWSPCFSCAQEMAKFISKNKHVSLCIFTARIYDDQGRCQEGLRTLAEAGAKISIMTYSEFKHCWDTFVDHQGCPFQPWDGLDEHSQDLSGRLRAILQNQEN
#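 HeLa cells stably expressing Vif and C-terminally eYFP-tagged A3G, seeded overnight at 37 deg C, then exposed to compound by pintool overnight at 37 deg C. Rise in yellow fluorescence (Ex 488/Em 500-530, Acumen) marks blocked Vif-driven A3G degradation.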
# MBNL1-CUG inh – qHTS Assay for Inhibitors of MBNL1-poly(CUG) RNA binding; actives 0.036% (n = 280,000); TR-FRET MBNL1-His/biotin-(CUG)12 binding, 665/545 ratio; Potency, µM (series often up to 57.5 µM), for inactives: at the top dose activity change, negative = inhibition, hits mostly inhibitors; Muscleblind-like protein 1 (Homo sapiens), Q9NR56; active = well fitted inhibition curve with a large enough effect in the signal ratio, with a control signal flat, not every such curve was filed as active; inconclusive = small, poorly fitted or top-dose-only effect, or effect the other way, or a change in a side signal; inactive = no such curve, though single readings can be large or run the other way; the % refers to the signal ratio; also: potency is read from the fitted curve at half-maximal effect; % is scaled to controls: 0 for no effect and ±100 for the full control effect
# Target sequence (Q9NR56 whole entry, looked up): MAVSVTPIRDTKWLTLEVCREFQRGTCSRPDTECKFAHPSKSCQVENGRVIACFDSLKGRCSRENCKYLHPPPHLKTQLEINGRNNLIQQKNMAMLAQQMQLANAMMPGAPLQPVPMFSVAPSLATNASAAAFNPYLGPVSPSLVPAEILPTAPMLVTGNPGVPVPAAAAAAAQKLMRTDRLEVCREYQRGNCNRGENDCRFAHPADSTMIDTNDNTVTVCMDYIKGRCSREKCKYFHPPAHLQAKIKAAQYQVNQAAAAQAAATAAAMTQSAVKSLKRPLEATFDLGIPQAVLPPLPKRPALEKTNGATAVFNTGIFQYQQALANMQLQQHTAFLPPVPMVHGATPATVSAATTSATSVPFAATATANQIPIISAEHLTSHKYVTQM
#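 TR-FRET readout: Ex 340 nm, 665/545 nm emission ratio, normalized to buffer-only (basal) and MBNL1-(CUG)12 controls. Complex of MBNL1-His with Biotin-(CUG)12, compounds 92 nM–58 uM, incubated 60 min at room temperature.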
# uPA surface inh – qHTS for Inhibitors of Cell Surface uPA Generation | cell surface uPA generation assay, qHTS | Potency, µM (series often up to 38.3 µM), for inactives: at the highest dose activity change, negative = inhibition, actives largely listed as inhibitors | actives 0.31% (n = 330,000); active = well fitted inhibition curve with a large enough effect; inconclusive = small, poorly fitted or top-dose-only effect; inactive = no such curve, though single readings can be large or run the other way; tested in mouse RAW 264.7 cells; also: potency is read from the fitted curve at half-maximal effect; % is scaled to controls: 0 for no effect and ±100 for the full control effect; nearly all actives have a fitted effect of over 55% in size
# Vif-APOBEC3F blk – qHTS for Inhibitors of Vif-A3F Interactions: qHTS | Potency, µM (highest dose often 46.1 µM), inactives show at the top dose activity, negative = active | actives 0.2% (n = 390,000) | HeLa A3F-eYFP + Vif (tagged APOBEC3F with the HIV-1 protein that degrades it), YFP fluorescence increase; also: potency is read from the fitted curve at half-maximal effect; % of control where 0% means no effect; nearly all actives have a fitted effect of over 65% in size
#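 HeLa cells stably expressing Vif plus C-terminally eYFP-tagged A3F were seeded, incubated overnight at 37 deg C, dosed with compound, incubated overnight again at 37 deg C. Yellow fluorescence (Ex 488/Em 500-530) reported blocked Vif-mediated A3F-eYFP degradation.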
# Chronic BCR inh – qHTS Assay to Find Inhibitors of Chronic Active B-Cell Receptor Signaling. ABC-DLBCL IkBa-CBG/CBR reporter, luminescence ratio, 4 h. Potency, µM (highest dose often 46.1 µM), inactives show at the top dose activity change, negative = inhibition, hits mostly inhibitors. actives 0.05% (n = 340,000); active = well fitted inhibition curve with a large enough effect in the signal ratio, with a control signal flat, not every such curve was filed as active; inconclusive = small, poorly fitted or top-dose-only effect, or effect the other way, or a change in a side signal; the % refers to the signal ratio;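 also: potency is read from the fitted curve at half-maximal effect; plate controls were basal doxycycline-induced cells for no effect and cells given 10 µM MG132 for full effect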
#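 Concentration-response series (up to 46 uM) were applied to TMD8 dual-reporter cells for 4 h at 37C with doxycycline. Green/red ratio, after filter-overlap correction, defined %Activity; red signal alone was normalised to basal cells and zero luminescence.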
# TCR act – Activators of T cell receptors: qHTS campaign | primary human leukocytes, anti-CD3, IL-2 HTRF, 48 h | Potency, µM (series often up to 9.22 µM), for inactives: at the top dose activation of IL-2 secretion, usual class: activators | 330,000 tested, under 10 active | AID 504894, 2011; also: % of control where 0% means no effect
#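 48 hr co-incubation of compounds, a-CD3 beads and primary human leukocytes; IL-2 quantified homogeneously by HTRF with anti-IL-2 K and d2 conjugates.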
# * = called active by the depositor; ? = inconclusive; nt = not tested or not shown; [ ] = another dose, or the depositor's remark. Unless noted, calls follow the shape of the dose curve; as a rule, active = well fitted curve in the direction sought with a large enough effect; inconclusive = small, poorly fitted or top-dose-only effect, or another doubt; inactive = no such curve, though single readings can be large; an effect the other way counts as inactive or inconclusive.
SMILES,Vif-APOBEC3G blk,MBNL1-CUG inh,uPA surface inh,Vif-APOBEC3F blk,Chronic BCR inh,TCR act
COc1cc2cc(C(=O)N3CCOCC3)cc(-c3ccc(C)cc3)c2cc1OC,2%,5%,4.5µM*,-5%,16µM*,4%
CCCCCCCCN1[C@@H](CC(=O)OC)c2ccc(/C=C/C(=O)OC)cc2S1(=O)=O,-2%,nt,nt,nt,nt,nt
Cc1cc(C(C)(C)C)cc(C)c1C[n+]1ccc2ccccc2c1,-1%,12%,4.5µM*,-12%,?,-7%
Cn1c(SCC(=O)NCc2ccco2)nnc1-c1cccc(NC(=O)c2ccccc2)c1,0%,nt,nt,nt,nt,nt
O=C1[C@H](Cc2ccccc2)NC/C=C\C[C@H](c2ccco2)N1Cc1ccccc1,-2%,nt,nt,nt,nt,nt
COC(=O)C1[C@H]2SC(C)(C)C(C(=O)OC)N2C(=O)N1Cc1ccccc1 (stereo not given in full),-1%,nt,nt,nt,nt,nt
CN(CC(=O)Nc1ccc(Cl)c(C(F)(F)F)c1)C(=O)CCCNC(=O)c1ccc(Cl)cc1,-1%,nt,8.9µM*,0%,?,-1%
CC1=CC(C)(C)Nc2ccc(OC(=O)CCN3C(=O)c4ccccc4C3=O)cc21,11µM*,3%,-14%,?,?,2%[46.1 µM]
CCc1cccc2cc3c(N)c(C(=O)Nc4ccc(S(=O)(=O)N5CCCC5)cc4)sc3nc12,3.5µM*,25%,-5%,?,?,2%[46.1 µM]
CCN(CC)S(=O)(=O)c1ccc(C(=O)Nc2ccc(OCC(=O)N3CCOCC3)cc2)cc1,7%,15%,2%,5%,-6%,-4%
Cc1cc(C)nc(/N=C(\N)Nc2ccc(OCc3ccccc3)cc2)n1,-12%,0%,-12%,-11%,-17%,nt
CCOC(=O)c1cc(C#N)c(SC(C(=O)N2CCCCC2)c2ccccc2)nc1C (stereo not given),0%,nt,nt,nt,nt,nt
CCOC(=O)c1c(CN(CC)CC)n(-c2ccccc2)c2ccc(O)cc12,13µM*,-1%,0%,-2%,-5%,2%
Cc1cc(-c2ccc(C(C)C)c(S(=O)(=O)N3CCN(c4ccccn4)CC3)c2)on1,-24%,-13%,0.89µM*,-4%,-2%,3%
COc1ccc(OC)c(/C=N/Nc2nncn2/N=C/c2cc(OC)ccc2OC)c1,?,5%[11.5 µM],10µM*,6%,?,-1%[46.1 µM]
CC(C)(C)n1ncc2c(=O)n(Cc3cccc(-c4ccccc4)c3)cnc21,0%,nt,nt,nt,nt,nt
CC(=O)/C(=C/c1ccccc1)C(=O)Nc1ccccc1C,?,-10%,2.8µM*,-1%,-1%,0%
CN(C)/[N+]([O-])=N/Oc1cc(F)c([N+](=O)[O-])cc1[N+](=O)[O-],-6%,nt,nt,nt,nt,nt
COC(=O)c1cc(=O)n(Cc2ccc(OC)c(OC)c2)c(=Nc2ccc(F)cc2)s1,1%,0%,4.5µM*,-8%,-28%,-3%
Cn1c(SCC(=O)NCc2ccco2)nnc1-c1ccc(NC(=O)c2ccccc2)cc1,-6%,nt,nt,nt,nt,nt
Cc1ccc(NC(=O)/C(C#N)=C\c2ccc(-c3ccc(Cl)cc3)o2)c(C)c1,-6%,nt,nt,3.2µM*,nt,nt
CCN(CC)CC(=O)c1c(C)n(C)c2ccc(OC)cc12,2%,nt,nt,nt,nt,nt
Cc1cc(NC(=O)N2CC=C(c3c[nH]c4ccccc34)CC2)ccc1Br,?,nt,nt,22µM*,nt,nt
COc1ccc(Cl)cc1NC(=O)CN(C)CC(=O)Nc1ccc(S(N)(=O)=O)cc1,-6%,-4%,-1%,-17%,1%,0%
CCOC(=O)/C(=N\Nc1cc(Cl)ccc1Cl)N1CC(C)OC(C)C1 (stereo not given),0%,2%,13%,-7%,-1%,-1%
SMILES,Vif-APOBEC3G blk,MBNL1-CUG inh,uPA surface inh,Vif-APOBEC3F blk,Chronic BCR inh,TCR act
O=C(/C=C/c1ccncc1)c1cc(Cl)ccc1O,?,-3%,-1%,25µM*,?,11%
O=Cc1cc(N=Nc2ccccc2Cl)ccc1O,4%,11%,8.9µM*,1%,?,1%
COCCn1c(C)cc(C(=O)COC(=O)c2ccccc2Br)c1C,1%,-5%,2.5µM*,-4%,-4%,-12%
CC(=O)Nc1ccc(/C=C/c2ccccn2)cc1,3%,nt,nt,nt,nt,nt
N#CC(C(=O)NCc1ccccc1)c1nc2ccccc2nc1N1CCCC1 (stereo not given),-1%,20%,-4%,10µM*,15%,4%
O=C(NC1CCCCCC1)C1CCC(CNS(=O)(=O)c2cccc3cccnc23)CC1 (stereo not given),0%,nt,nt,nt,nt,nt
Cc1ccc(Nc2nc(N)c3ccccc3n2)cc1Cl,-6%,-14%,7.9µM*,?,?,-2%
N#Cc1cc2c(nc1SCC(=O)Nc1nccs1)CCCCC2,-16%,?,nt,-14%,?,-9%
CC(=O)c1cn(CCOc2ccccc2C)c2ccccc12,1%,-5%,5.6µM*,-4%,?,0%
COc1cc2ccccc2cc1C(=O)Nc1ccc(C)cc1,-21%,8%,20µM*,-20%,?,-7%
COc1cc2oc(=O)ccc2cc1-c1c(OC)ccc2ccc(=O)oc12,?,nt,8.9µM*,-1%,-2%,-1%
CCN1CCN(c2ccc(S(=O)(=O)N3CCOCC3)cc2NC(=O)C2CCC(C(C)(C)C)CC2)CC1 (stereo not given),2%,nt,4.5µM*,-7%,nt,5%
CC(=O)Nc1sc2c(c1-c1nc3ccccc3s1)CN(C(C)C)CC2,13µM*,nt,2µM*,10µM*,?,-7%
CCCC(=O)N(C)c1ccc(/C=C2\C=Cc3ccccc32)cc1,-25%,nt,nt,nt,nt,nt
Cc1nnnn1/C(=C\c1ccccc1)C(=O)OCC(=O)NC(C)(C)C,-21%,-13%,-9%,-12%,?,2%[46.1 µM]
COC(=O)c1sc2cc([N+](=O)[O-])cc(SCC(C)C)c2c1N,10µM*,6%,2%,10µM*,5%,6%
CN(C)C(=O)COc1ccccc1C(=O)OCC(=O)Nc1ccc(Oc2ccc(Br)cc2)cc1,-2%,nt,nt,nt,nt,nt
O=C(N/N=C/c1ccc([N+](=O)[O-])o1)c1sc2ccccc2c1Cl,?,?,?,8.9µM*,7%,3%

# Screening results: PubChem BioAssay, National Center for Advancing Translational Sciences (NCATS)
